Calls of active or inactive are those of the source.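 How the source made its calls, unless noted: active means inhibition above 50%; inactive means the rest.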

Chain of L-lactate dehydrogenase (Plasmodium falciparum (isolate CDC / Honduras)) (Q27743 whole entry, looked up): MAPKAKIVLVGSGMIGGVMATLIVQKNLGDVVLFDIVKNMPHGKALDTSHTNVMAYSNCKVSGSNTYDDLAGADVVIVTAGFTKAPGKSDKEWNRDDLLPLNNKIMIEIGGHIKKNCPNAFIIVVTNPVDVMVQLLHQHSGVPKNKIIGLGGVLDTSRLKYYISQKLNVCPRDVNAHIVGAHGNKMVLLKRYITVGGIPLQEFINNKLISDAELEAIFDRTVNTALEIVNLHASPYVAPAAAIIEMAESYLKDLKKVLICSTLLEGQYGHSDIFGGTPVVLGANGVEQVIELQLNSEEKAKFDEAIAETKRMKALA

System in one assay: not listed separately
The assay can be described thus: HepG2 cytotoxicity, primary screen, cytotoxicity control for P. falciparum antimalarial project, cell-based, ATP luminescence (AID 2303).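 Further: 0% = DMSO wells and 100% = digitonin-killed cells.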 The note with it: HepG2 viability, 24-48 h, at 10 µM, hits give high values.
In the case of `CCCc1cc(Cc2cnc(N)nc2N)ccc1OCCCCCC(=O)O`, the inhibition (usually the drop in the measured response relative to a control, in per cent) is 3% (inactive).
The same measure, in the same setting: in the case of `CC(C)(C)c1nn(-c2ccc(Cl)cc2)c2[nH]c(=O)c(CNC3CCCC3)cc12` it was -2% (inactive); in that of `O=C(c1ccco1)N1CCN(c2nc(-c3ccc(Cl)cc3)nc3ccccc23)CC1`, 13% (inactive).
With `CC(C)CCN1CCC(Oc2ccc(NC(=O)c3ccccc3)cc2Cl)CC1`, the inhibition was 17% (inactive).
With `COc1cccc(-c2nn(C)c3sc(C(=O)Nc4cccnc4)cc23)c1`, the inhibition is 1% (inactive).
As for `Cc1cccc(C)c1C1CCN(C2CCC(NC(=O)/C=C/c3ccccc3)CC2)CC1` (stereo not given), the inhibition was 42% (inactive).
Same read-out and setting: in the case of `Cc1ccnc(Nc2nc(-c3ccccn3)cs2)c1` it was 45% (inactive); in that of `NC1=NC2(CCCCC2)N(OCCCOc2cc(Cl)c(Cl)cc2Cl)C(N)=N1`, 62% (active).
The same measure, in the same setting: the figure for `O=C(NCc1ccc(Cl)cc1)c1ccc(CN2CCCN(Cc3cccc(O)c3)CC2)cc1` is 25% (inactive); for `CS(=O)(=O)NCCCNCc1ccc(-c2ccc(-c3nc4ccc(C(F)(F)F)cc4[nH]3)s2)cc1` it is 21% (inactive); for `CNC(=S)NCc1cnc2ccccn12` it is -2% (inactive).
The same measure, in the same setting: in the case of `Cn1cnc2nc(NCCc3ccccc3)nc(NCc3cccc4ccccc34)c21` it was 16% (inactive); in that of `CCOC(=O)c1cn(CC)c2cc(N(C)CCc3ccc(OC)c(OC)c3)c(F)cc2c1=O`, 9% (inactive); in that of `Cc1cccc2[nH]c(-c3ccc(-c4cccc(CNCc5cnn(-c6ccccc6)n5)c4)s3)nc12`, 40% (inactive).
Regarding `N=c1c2c(n(Cc3cccc(Cl)c3)c3c1CCC3)CCCC2`, the inhibition is -5% (inactive).
With `O=C(Nc1ccccc1Br)N[C@@H]1CCN(c2ccnc3ccccc23)C1`, the inhibition is 25% (inactive).
On the same count and under the same terms, in the case of `Cc1[nH]c(C)c(-c2ccc(-c3ccccc3F)nc2)c(=O)c1Br` it was 2% (inactive).
Consider `CC(=O)c1c(Cc2cccc(C(F)(F)F)c2)c[nH]c1C`, for which the inhibition is 6% (inactive).
On the same count and under the same terms, the figure for `Cc1cc(NC2CCN(CC3CCCCC3)C2)nc(Nc2ccc(Br)cc2)n1` (stereo not given) is 22% (inactive).
Take `Cc1cccc2c(CON3C(N)=NC(N)=NC3(C)C)cccc12`: the inhibition was 64% (active).
As for `CCC(CC)(Cc1ccccc1)NC(=O)[C@H](Cc1ccc(OC)c(OC)c1)Nc1ccc(C#N)c2ccccc12`, the inhibition is 16% (inactive).
On the same count and under the same terms, the figure for `O=C(C=Cc1ccc(Cl)c(Cl)c1)NCCCCCN1CCC(CCNC(=O)/C=C/c2ccccc2)CC1` is 25% (inactive); for `O=C(Nc1cccc(C(F)(F)F)c1)c1cccc(S(=O)(=O)NC2CCCN(CC3CCCCC3)C2)c1` (stereo not given) it is 18% (inactive); for `Cc1cc(NC(=O)c2cc(Br)ccc2Cl)n(-c2nc(C)c(C)c(=O)[nH]2)n1` it is 54% (active).
Turning to `CN(C(=O)/C=C/c1ccccc1F)C1CCN(CCCCCNC(=O)/C=C/c2ccc(Cl)c(Cl)c2)CC1`, the inhibition was 73% (active).
Same read-out and setting: in the case of `CC1CN(Cc2ccc(-c3cccc(-c4nc5ccc(F)cc5[nH]4)c3)cc2)CC(C)O1` (stereo not given) it was 28% (inactive); in that of `CC(C)C[C@@H](CNC[C@H](CC(C)C)NC(=O)OC(C)(C)C)NC(=O)OC(C)(C)C`, 4% (inactive).
`CCNC(=O)N[C@@H]1CN[C@@H](C#Cc2cc3c(Nc4ccc(OCc5cccc(F)c5)c(Cl)c4)ncnc3s2)C1`: the inhibition is -2% (inactive).
Take `CC(C)N1CCN(C(CN2CCN(CCCOc3ccc4ccccc4c3)CC2)c2ccc(F)cc2)CC1` (stereo not given): the inhibition was 59% (active).
Same read-out and setting: the figure for `CN(C)C(=NCCCCCCN=C(NC(N)=NCc1ccc(Cl)c(Cl)c1)N(C)C)NC(N)=NCc1ccc(Cl)c(Cl)c1` is 20% (inactive); for `CCn1c2ccccc2c2cc(C=NNc3cc(C)nc4ccccc34)ccc21` it is 19% (inactive); for `CS(=O)(=O)CCN(CCS(C)(=O)=O)Cc1ccc(-c2ccc3ncnc(Nc4ccc(OCc5cccc(F)c5)c(Cl)c4)c3c2)o1` it is -2% (inactive).
Consider `O=C(NC1CCCC1)c1ccc(N2CCC(NCc3cc4cc(Cl)ccc4[nH]3)CC2)cc1`, for which the inhibition was 21% (inactive).
Regarding `COc1ccccc1C1CCN(CCN2CCC(NC(=O)c3ccc(-c4ccc(C#N)cc4)cc3)CC2)CC1`, the inhibition is 31% (inactive).
The same measure, in the same setting: in the case of `O=C(NC1CCN(Cc2ccc(F)cc2)CC1)c1ccc(-c2cccc(C(F)(F)F)c2)s1` it was 88% (active); in that of `O=C(Nc1ccc(Br)cc1)N(CCN1CCOCC1)CC(O)COc1ccc(Cl)c(F)c1` (stereo not given), 3% (inactive).
The same measure, in the same setting: in the case of `NC(=O)c1ccc(NCC(=O)Nc2cccc(-c3cccc(-c4nc5ccc(C(F)(F)F)cc5[nH]4)c3)c2)cc1` it was 32% (inactive).
On the same count and under the same terms, the figure for `CC(=O)Nc1cccc(-c2cn(-c3ccc(OCc4cccc(F)c4)c(Cl)c3)c3ncncc23)c1` is 7% (inactive); for `CCCc1ccc(NC(=O)c2ccc(CN3CCCN(Cc4cccc(O)c4)CC3)cc2)cc1` it is 51% (active).
As to `Cc1ccc(C)c(NC(=O)Nc2ccc(Nc3nc(C)cc(N4CCOCC4)n3)cc2)c1`, the inhibition was 88% (active).

A further assay addresses L-lactate dehydrogenase (Plasmodium falciparum (isolate CDC / Honduras)) (UniProt Q27743). The assay can be described thus: PfLDH activity inhibition – cell lysate, 3D7 strain, counter-screen for P. falciparum growth inhibition project (AID 2304; call rule not given here;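 further: 0% = vehicle and 100% = reference inhibitor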). The note with it: P. falciparum 3D7 crude extract, LDH APAD/NBT absorbance; at 2 µM; hits give high values. For orientation: Counterscreens check selectivity or assay interference.
For `CCCc1cc(Cc2cnc(N)nc2N)ccc1OCCCCCC(=O)O`, the inhibition is 1% (inactive).
Same read-out and setting: in the case of `CC(C)(C)c1nn(-c2ccc(Cl)cc2)c2[nH]c(=O)c(CNC3CCCC3)cc12` it was 1% (inactive).
Same read-out and setting: the figure for `O=C(c1ccco1)N1CCN(c2nc(-c3ccc(Cl)cc3)nc3ccccc23)CC1` is 5% (inactive).
Same read-out and setting: in the case of `CC(C)CCN1CCC(Oc2ccc(NC(=O)c3ccccc3)cc2Cl)CC1` it was 5% (inactive); in that of `COc1cccc(-c2nn(C)c3sc(C(=O)Nc4cccnc4)cc23)c1`, -2% (inactive); in that of `Cc1cccc(C)c1C1CCN(C2CCC(NC(=O)/C=C/c3ccccc3)CC2)CC1` (stereo not given), -1% (inactive).
`Cc1ccnc(Nc2nc(-c3ccccn3)cs2)c1`: the inhibition is -4% (inactive).
Regarding `NC1=NC2(CCCCC2)N(OCCCOc2cc(Cl)c(Cl)cc2Cl)C(N)=N1`, the inhibition is -11% (inactive).
For the molecule `O=C(NCc1ccc(Cl)cc1)c1ccc(CN2CCCN(Cc3cccc(O)c3)CC2)cc1`, the inhibition was -5% (inactive).
Same read-out and setting: the figure for `CS(=O)(=O)NCCCNCc1ccc(-c2ccc(-c3nc4ccc(C(F)(F)F)cc4[nH]3)s2)cc1` is -5% (inactive).
The same measure, in the same setting: the figure for `CNC(=S)NCc1cnc2ccccn12` is 3% (inactive).
On the same count and under the same terms, in the case of `Cn1cnc2nc(NCCc3ccccc3)nc(NCc3cccc4ccccc34)c21` it was -2% (inactive); in that of `CCOC(=O)c1cn(CC)c2cc(N(C)CCc3ccc(OC)c(OC)c3)c(F)cc2c1=O`, 4% (inactive); in that of `Cc1cccc2[nH]c(-c3ccc(-c4cccc(CNCc5cnn(-c6ccccc6)n5)c4)s3)nc12`, -1% (inactive).
As for `N=c1c2c(n(Cc3cccc(Cl)c3)c3c1CCC3)CCCC2`, the inhibition is -1% (inactive).
Same read-out and setting: the figure for `O=C(Nc1ccccc1Br)N[C@@H]1CCN(c2ccnc3ccccc23)C1` is 2% (inactive); for `Cc1[nH]c(C)c(-c2ccc(-c3ccccc3F)nc2)c(=O)c1Br` it is -3% (inactive).
The same measure, in the same setting: in the case of `CC(=O)c1c(Cc2cccc(C(F)(F)F)c2)c[nH]c1C` it was 7% (inactive).
Turning to `Cc1cc(NC2CCN(CC3CCCCC3)C2)nc(Nc2ccc(Br)cc2)n1` (stereo not given), the inhibition was -1% (inactive).
Still for that read-out and setting: the figure for `Cc1cccc2c(CON3C(N)=NC(N)=NC3(C)C)cccc12` is -1% (inactive); for `CCC(CC)(Cc1ccccc1)NC(=O)[C@H](Cc1ccc(OC)c(OC)c1)Nc1ccc(C#N)c2ccccc12` it is 0% (inactive).
Same read-out and setting: the figure for `O=C(C=Cc1ccc(Cl)c(Cl)c1)NCCCCCN1CCC(CCNC(=O)/C=C/c2ccccc2)CC1` is -7% (inactive); for `O=C(Nc1cccc(C(F)(F)F)c1)c1cccc(S(=O)(=O)NC2CCCN(CC3CCCCC3)C2)c1` (stereo not given) it is 1% (inactive); for `Cc1cc(NC(=O)c2cc(Br)ccc2Cl)n(-c2nc(C)c(C)c(=O)[nH]2)n1` it is -2% (inactive).
On the same count and under the same terms, the figure for `CN(C(=O)/C=C/c1ccccc1F)C1CCN(CCCCCNC(=O)/C=C/c2ccc(Cl)c(Cl)c2)CC1` is -1% (inactive); for `CC1CN(Cc2ccc(-c3cccc(-c4nc5ccc(F)cc5[nH]4)c3)cc2)CC(C)O1` (stereo not given) it is -3% (inactive); for `CC(C)C[C@@H](CNC[C@H](CC(C)C)NC(=O)OC(C)(C)C)NC(=O)OC(C)(C)C` it is 1% (inactive).
Regarding `CCNC(=O)N[C@@H]1CN[C@@H](C#Cc2cc3c(Nc4ccc(OCc5cccc(F)c5)c(Cl)c4)ncnc3s2)C1`, the inhibition was 0% (inactive).
`CC(C)N1CCN(C(CN2CCN(CCCOc3ccc4ccccc4c3)CC2)c2ccc(F)cc2)CC1` (stereo not given): the inhibition is 5% (inactive).
Regarding `CN(C)C(=NCCCCCCN=C(NC(N)=NCc1ccc(Cl)c(Cl)c1)N(C)C)NC(N)=NCc1ccc(Cl)c(Cl)c1`, the inhibition was -9% (inactive).
Still for that read-out and setting: in the case of `CCn1c2ccccc2c2cc(C=NNc3cc(C)nc4ccccc34)ccc21` it was -2% (inactive); in that of `CS(=O)(=O)CCN(CCS(C)(=O)=O)Cc1ccc(-c2ccc3ncnc(Nc4ccc(OCc5cccc(F)c5)c(Cl)c4)c3c2)o1`, -3% (inactive).
Take `O=C(NC1CCCC1)c1ccc(N2CCC(NCc3cc4cc(Cl)ccc4[nH]3)CC2)cc1`: the inhibition was -2% (inactive).
Turning to `COc1ccccc1C1CCN(CCN2CCC(NC(=O)c3ccc(-c4ccc(C#N)cc4)cc3)CC2)CC1`, the inhibition is -5% (inactive).
On the same count and under the same terms, in the case of `O=C(NC1CCN(Cc2ccc(F)cc2)CC1)c1ccc(-c2cccc(C(F)(F)F)c2)s1` it was 4% (inactive).
Same read-out and setting: in the case of `O=C(Nc1ccc(Br)cc1)N(CCN1CCOCC1)CC(O)COc1ccc(Cl)c(F)c1` (stereo not given) it was -4% (inactive).
Regarding `NC(=O)c1ccc(NCC(=O)Nc2cccc(-c3cccc(-c4nc5ccc(C(F)(F)F)cc5[nH]4)c3)c2)cc1`, the inhibition is 1% (inactive).
Turning to `CC(=O)Nc1cccc(-c2cn(-c3ccc(OCc4cccc(F)c4)c(Cl)c3)c3ncncc23)c1`, the inhibition was -4% (inactive).
Same read-out and setting: the figure for `CCCc1ccc(NC(=O)c2ccc(CN3CCCN(Cc4cccc(O)c4)CC3)cc2)cc1` is -1% (inactive); for `Cc1ccc(C)c(NC(=O)Nc2ccc(Nc3nc(C)cc(N4CCOCC4)n3)cc2)c1` it is 0% (inactive).

Source of the values: PubChem BioAssay.
